Measured values reported in PubChem BioAssay AID588827 (Broad Institute, 2011).
The campaign covered roughly 2,400 compounds. About 20 (0.8%) were called active. Inconclusive results (about 19%) are left out.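 How the source made its calls: active means fitted half-maximal concentration for signal decrease at or below twice the top tested dose, in every repeat run; inconclusive means repeat runs disagree, or flat partial inhibition, or poor fit; inactive means all runs flat, wrong-direction or potency beyond limit.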 These entries were drawn from the full list. Results with a measured potency or affinity are listed apart.

Experiment: decrease of heat-induced HSF-1 GFP reporter, dose response, NIH3T3 R4 cells, GFP/RFP, cherry-pick, set 4 (AID 588827);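 further: 0% = neutral control wells and -100% = didemnin B at 400 nM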
Conditions: NIH3T3 R4 HSF-1 GFP reporter, heat shock, 48 h; series mostly up to 19.5 µM; activity change, negative = inhibition: at the top concentration

Activity change, negative = inhibition, inactive:
Nc1ncnc2oc(-c3ccco3)c(-c3ccco3)c12 -24.9%, CCN1CC2([N+](=O)[O-])C=CC(=O)C([N+](=O)[O-])(C1)C2CC(=O)c1ccccc1 (stereo not given) -27.8%, CCOC(=O)c1c(N)sc2c(O)c(Br)ccc12 -15.5%, Cc1[nH]c2ccccc2c1/C=C/c1nc2ccccc2c(=O)n1-c1cccc([N+](=O)[O-])c1 -7.65%, O=C(c1ccc([N+](=O)[O-])s1)N1CCN(c2cccc(Cl)c2)CC1 -14.1%, O=C(O)c1cccc(COc2ccc3c(c2)CCC3)c1 19.3%, CC(C)c1ccc(-c2nc3ccccc3s2)cc1 -15.1%, CC1=Nc2ccc(C)c3nc(C)cc(c23)N1c1ccc(C)cc1 -23.6%, N#Cc1cc2c(nc1SCC(=O)N1CCOCC1)CCCCC2 -3.19%, COc1ccc(/C=C/C(=O)Oc2ccc(/C=N/NC(=O)COc3c(C)cccc3C)cc2)cc1 -5.78%, CCN(c1ccccc1)S(=O)(=O)c1cnc[nH]1 21.3%, COc1ccccc1N=Nc1ccc(O)c2ncccc12 -0.842%, COc1cccc(NC(=O)Nc2nnc(Cc3ccccc3F)s2)c1 -18.8%, COc1ccccc1C(=O)NCCC(=O)NNC(=O)Cn1ccc(C(F)(F)F)n1 -21.8%, Nc1nc(Cl)nc2ccc(Br)cc12 -19%, CCN1CCN(/C=N/c2nc3c(s2)CCCC3)CC1 -11.3%, Cn1c(=O)c2c(nc(Oc3cccc(O)c3)n2C)n(C)c1=O -12.2%, Cc1ccc(NC(=O)CCN2C(=O)C3CCCCC3C2=O)cc1[N+](=O)[O-] (stereo not given) 28.3%, O=C(CCCCCn1c(=S)[nH]c2cc3c(cc2c1=O)OCO3)N1CCN(C(=O)c2ccco2)CC1 -18.7%, CCCCOc1ccc(N=Cc2ccc[nH]2)cc1 -5.17%, CCOc1ccc(-c2nc(CSCC(=O)N3CCN(c4cccc(OC)c4)CC3)c(C)o2)cc1 -28.1%, O=C(NCCN1CCCCC1)Nc1ccccc1Cl -21.1%, CCC1CCCCN1CCCNC(=O)CSc1nc2nc(C)c(Cc3ccc(C)cc3)c(C)n2n1 (stereo not given) 7.1%, O=C(Nc1ccc2c(c1)ncn2C1CCCCC1)c1ccco1 -27%, CC(C)(C)c1ccc(C(=O)NC(=S)Nc2nc3c(s2)CCCC3)cc1 -26.4%, N#Cc1nc(-c2ccco2)oc1N1CCN(Cc2ccccc2)CC1 -1.82%, COc1ccc(S(=O)(=O)/C(C#N)=C/Nc2cccc(OC)c2)cc1 -13.2%, CCCC[C@@H]1C[C@H]1[C@@H](NC(=O)c1ccco1)c1ccc(Cl)cc1 -16.9%, Cc1ccc(C(=O)Nc2cccc(C(F)(F)F)c2)cc1NC(=O)c1ccno1 2.88%, Fc1ccc(CO/N=C/C2=C(Cl)c3ccccc3CC2)cc1 -14.4%, COc1ccc(-n2c(C)c(C(C)=O)c(C(C)=O)c2C)cc1 -21.1%, CSc1ncccc1C(=O)N1CCCC(N2CCN(c3ccccc3F)CC2)C1 (stereo not given) 6.57%, CC(=O)N/C(=N\c1nc(C)cc(C)n1)Nc1ccc2ccccc2c1 -10.8%, Cc1ccc(/C=C(\NC(=O)c2ccccc2)C(=O)N2CCCC2C(=O)O)cc1 (stereo not given) -6.42%, COc1ccc(NC(=S)Nc2ccc(C)c(S(=O)(=O)N3CCCCC3)c2)cc1 -33.6%, Oc1ccccc1CNc1ccc(OC(F)(F)F)cc1 -21.3%, CCOc1c2ccc(C(=O)NCc3ccccc3OC)cc2nn1CC -2.38%, CC(O/N=C\c1ccccc1O)C(=O)Nc1ccccc1C(=O)N1CCOCC1 (stereo not given) 4.38%, COc1cccc(N(C(=O)c2cccs2)c2nc3ccccc3s2)c1 -7.54%, CCOc1cc(C#N)c(NC(=O)c2cccnc2Cl)cc1OCC -7.83%, C=CCSc1nc2ccccc2n1C(=O)/C=C/c1cc(OC)c(OC)c(OC)c1 2.52%, O=C(Nc1ccc(N2CCCCC2)cc1)c1ccccn1 14.8%, Cc1cc(C)c(N=C2SCC(=O)N2Cc2ccco2)c(C)c1 13.7%, O=C(NC(=O)c1cccc(F)c1)OC[C@@H]1CCCN2CCCC[C@H]12 -8.55%, CCCCN(C(=O)COc1ccc(C)cc1OC)c1c(N)n(CCC)c(=O)[nH]c1=O -8.36%, Cc1cc(C)c2c(c1)/C(=N/NS(=O)(=O)c1ccc(Br)cc1)CCC2 -11.3%, Cc1ccc(N(C)C(=O)CN(C)S(=O)(=O)c2ccc3c(c2)n(C)c(=O)c(=O)n3C)cc1 -5.74%, CCC(=O)Nc1cc2nn(-c3ccc(C)cc3)nc2cc1C -26.2%, O=C1C(Cc2ccccc2)Nc2ncnc(N3CCN(c4ccccc4)CC3)c2N1Cc1ccccc1 (stereo not given) -9.33%, O=C(CSC(=S)N1CCCCC1)Nc1ncc2c(n1)CCCC2=O -1.31%, N#Cc1c(SCC(=O)Nc2nccs2)nc2c(c1-c1ccco1)CCCC2 31.6%, CCN1C(=O)[C@H]2[C@@H](c3ccc(C)cc3)N3C(=O)N(c4ccc(C)cc4)C(=O)[C@@]3(C)[C@H]2C1=O 14.5%, CC(C)Cc1csc(NC(=O)c2ccc(F)cc2)c1C(=O)O -14.2%, CCOC(=O)c1ccc(NC(=S)NC(=O)C2CCCC2)cc1 -32%, CCOC(=O)c1ccc(Nc2ncnc3nc[nH]c23)cc1 1.84%, COc1ccc(C(=O)N2CCN=C2SCc2cccnc2)cc1OC 3.94%, COc1ccc(NC(C)=O)cc1NC(=O)CN1CCN(CC(=O)Nc2ccccc2Cl)CC1 -18.4%, CC1(C)CC(=O)C2=C(C1)N(Cc1ccccc1)C(=O)C2(NC(=O)C(C)(C)C)C(F)(F)F (stereo not given) 1.22%, Cc1ccc(C(=O)CSc2cnc3ccccc3n2)cc1C -15.7%, C/C(=N\NC1=NCCN1)c1ccc(N)c([N+](=O)[O-])c1 -5.31%, Cc1ccc(OCC(=O)Nc2ccccc2C(=O)N2CCCCC2)cc1 -11.1%, CCN(CC)S(=O)(=O)c1cccc(NC(=O)CCNC(=O)NC23CC4CC(CC(C4)C2)C3)c1 -25.2%, Cc1cccc(CS(=O)(=O)Cc2ccc(C(=O)NCc3cccs3)o2)c1 -20.7%, CC(C)OCCCn1c(NN)nc2ccccc2c1=O -8.01%, COc1nc(N)c(C#N)c(-c2ccc(N(C)CCC#N)cc2)c1C#N -15.4%, CCCSc1nnc(CNS(=O)(=O)c2ccc(C)cc2)n1C 15.3%, Cc1ccc(CSCC(=O)N(C)CC(=O)Nc2ccc(C)cc2)cc1 -13.1%, COc1ccc(O)c(-c2c(-c3ccc(Cl)cc3)n[nH]c2C)c1 -9.04%, COc1ccc(NCc2nnc(SCC(=O)Nc3cc(C(F)(F)F)ccc3Cl)o2)cc1 -17.5%, O=C(CCCc1nc(-c2ccccc2Cl)no1)NC1CCCC1 8.17%, COc1ccc(CC(C)Nc2cccc(SC)c2)cc1 (stereo not given) -7.7%, O=C(CN(Cc1ccccc1Cl)S(=O)(=O)c1ccc(Cl)cc1)N/N=C/c1ccc(C(=O)O)cc1 2.93%, Cc1ccc(N=Nc2ccc3ccccc3c2O)cc1 6.26%, C=CCn1c(=NC(=O)C2CC2)sc2cc(NC(C)=O)ccc21 2.06%, CCCCNC(=O)C(=O)N/N=C/c1ccc(C(=O)OC)cc1 -8.74%, O=c1cc(-c2ccccc2)c2ccc(O)cc2o1 -13%, CC(=O)c1ccc(NC(=O)C2CCN(S(=O)(=O)c3cccc4cccnc34)CC2)cc1 -9.15%, COc1ccc(NC(=S)Nc2ccc(F)cc2)c(OC)c1 -12.6%, O=C(CSc1ccc(Br)cc1)Nc1ccccc1N1CCOCC1 -9.45%, COc1cc(C(=O)N2CCSCC2)ccc1OC1CCN(C(C)=O)CC1 -1.88%, COc1ccccc1Oc1ccc2c(c1)C(=O)N(c1ccc(Br)c3cccnc13)C2=O -24.3%, Cc1c(Cl)cccc1NC(=O)Nc1cnccn1 -29.6%, CCN(CC)c1ccc(CNc2nc3ccccc3n2CCN2CCOCC2)cc1 -31.2%, CN(C(=O)c1ccc2c(c1)SC1=NS(=O)(=O)CCN12)C(c1ccccc1)c1ccccc1 4.39% [at 10 µM], O=c1o[nH]c(-c2ccccc2)c1-c1ccccc1 5.38%, O=C(Nc1cccc(Cl)c1)N1CCOCC1 -24.5%, CCOC(=O)C1(Cc2ccc(OC)cc2)CCN(C(=O)c2csc(C)n2)CC1 -3.83%, Cc1ccccc1-c1nc2sc3c(c2c(=O)n1N)CCCC3 -10.4%, Cn1c(=O)cc(SCC(=O)N2CCN(C(=O)c3ccco3)CC2)c2ccccc21 -11.5%, Cc1[nH]c2ccccc2c1C(C[N+](=O)[O-])c1cccs1 (stereo not given) -1.12%, COc1cccc(-c2cc3nc4c(c(NCC(C)(C)CN(C)C)n3n2)CCCC4)c1 -15.6%, CCOc1ccc(NC(=O)C2CCCN(c3nn4c(=O)cc(C)nc4s3)C2)cc1 (stereo not given) 9.81%, Cc1ccc2nc(-c3ccccc3NC(=O)CCC(=O)O)c(=O)[nH]c2c1 11.3%, N#CC1=C(N)Oc2cc(N)ccc2C1c1ccccc1Cl (stereo not given) -13.4%, Cc1cc(Nc2ccc3c(c2)OCCO3)c2cc(Cl)ccc2n1 -28.1%, CCn1nc(C)c(/C=N/NC(=O)c2c[nH]c3ccccc23)c1C 4.32%, N#Cc1c(N)nc(SCc2ccncc2)c(C#N)c1-c1cccs1 -23%, CCOc1ccc(N(CC(=O)NC2CCCCC2)C(=O)CCC(=O)Nc2nc(C)cs2)cc1 -1.1%, CCSc1nnc(-c2ccc(S(=O)(=O)NCc3cccs3)cc2)o1 -22.9%, O=C(c1cc2c(s1)-c1ccccc1OC2)N1CCN(c2ccccc2)CC1 -1.28%, Cc1cc(/C=C2/C(=O)NN(c3ccccc3)C2=O)c(C)n1-c1ccc(O)cc1 -1.39%, C/C(=N\Nc1nncc2ccccc12)c1ccc(Cl)c([N+](=O)[O-])c1 4.2%, Cc1cc(Cl)ccc1OCCCC(=O)N1CCOCC1 4.58%, CCC(NC(=S)NC1CCCCC1)c1ccccc1 (stereo not given) 3.39%, CCN(CC(=O)Nc1c(F)cccc1F)C(=O)Cc1n[nH]c(=O)c2ccccc12 -8.1%, COC(=O)C1=C(C)N(CCCC(=O)O)C(=O)NC1c1ccc(C#N)cc1 (stereo not given) -11.5%, O=C(CN1CCCCC1)Nc1cccc2c1OCO2 -20.8%, CC(CN1CCOCC1)OC(=O)C(c1ccccc1)c1ccccc1 (stereo not given) 3.47%, O=C(O)CSCC(=O)Nc1ccc(C2CCCCC2)cc1 -19.7%, Cc1ccnc(NC(c2ccsc2)c2ccc3ccc(C)nc3c2O)c1 (stereo not given) 77.1%
